D2 antag: antagonizes the human D2 dopamine receptor; P14416; HEK293 TREx D2 cells, calcium flux, dopamine EC80; inhibition, % at 10 µM; hit rate 2% among 340,000; in the data active = inhibition above about 30%; inactive = below that, where a call was filed; also: 0% is about no effect
Target sequence (P14416 whole entry, looked up): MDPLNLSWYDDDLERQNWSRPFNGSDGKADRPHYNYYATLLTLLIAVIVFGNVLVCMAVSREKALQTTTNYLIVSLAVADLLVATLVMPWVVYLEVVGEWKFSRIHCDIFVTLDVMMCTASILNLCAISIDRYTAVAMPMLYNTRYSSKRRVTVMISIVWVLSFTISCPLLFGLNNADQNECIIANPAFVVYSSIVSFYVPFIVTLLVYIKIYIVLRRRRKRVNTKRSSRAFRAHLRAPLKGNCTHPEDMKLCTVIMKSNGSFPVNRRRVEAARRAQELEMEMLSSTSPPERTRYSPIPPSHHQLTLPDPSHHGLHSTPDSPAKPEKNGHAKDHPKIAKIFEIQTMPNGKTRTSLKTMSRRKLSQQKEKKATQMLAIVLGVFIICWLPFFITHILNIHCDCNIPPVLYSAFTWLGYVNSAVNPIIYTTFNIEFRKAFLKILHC
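In this primary screen, negative modulation is detected by tracking calcium flux after an EC80 dopamine challenge in inducible HEK293 T-REx D2 cells preexposed to test compound for 180 s.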
D2 ag-1: activates the human D2 dopamine receptor | DiscoveRx PathHunter D2 beta-arrestin, luminescence, 90 min; 100% = 57 uM dopamine signal | activation, % (no concentration beside the values) | hit rate 0.084% among 360,000; in the data active = activation above about 40%; inconclusive = between about 15% and that limit
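Agonist mode: compounds alone added to overnight-plated D2 PathHunter cells for 90 min at 37 C, with 57 uM final dopamine (EC100) defining full response. Beta-arrestin recruitment detected by chemiluminescent reagent, read after 1 h at ambient temperature.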
D2 PAM-1: human D2 receptor positive allosteric modulation; P14416; DiscoveRx D2 beta-arrestin cells, luminescence, 90 min; 100% = 57 uM dopamine signal; potentiation, % (concentration not given with the values); hit rate 0.23% among 360,000; in the data active = potentiation above about 50%; inconclusive = mostly about 30% to 49%
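PathHunter D2 cells, attached overnight at 37 deg C, received compound in DMSO plus dopamine at EC20 (50 nM final) for 90 min at 37 deg C. Beta-arrestin recruitment was read as luminescence after 1 h with detection reagent at ambient temperature.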
D2 PAM-2: positively modulates the human D2 dopamine receptor allosterically | P14416 | HEK293 T-REx D2, calcium flux, EC20 dopamine potentiation | potentiation, % at 10 µM | hit rate 0.34% among 340,000 | AID 485347;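 active = potentiation over 3 SD above the plate norm, cut at about 30% in these data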; also: 0% is about no effect
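Tetracycline-induced HEK293 T-REx cells force-coupled to calcium signalling expressed D2; compounds were pin-added after a 10 s baseline, read kinetically 180 s, then an EC20 dopamine challenge followed with a further 180 s calcium read.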
D2 ag-2: D2 dopamine receptor (human) agonism; P14416; HEK293 T-REx D2 cells, calcium flux agonist mode; activation, % at 2 µM; hit rate 0.53% among 340,000;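 active = activation over 3 SD above normal in the single-dose calcium agonist read, cut at about 30% in these data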; also: 0% is about no effect
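In this primary screen, compounds producing a positive calcium signal within 180 s of addition to tetracycline-induced, force-coupled HEK293 Trex D2 cells are flagged; cells are dye-loaded with a no-wash calcium kit beforehand.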
* = called active by the depositor; u = inconclusive; x = not tested or not shown. Only some compounds are listed: those with a hit (about 2.4% of all), similar ones and a draw of the others.

SMILES	D2 antag	D2 ag-1	D2 PAM-1	D2 PAM-2	D2 ag-2
CC(C)OC(=O)c1c(NC(=O)CCn2nnc3ccccc32)sc2c1CCCC2	36.7*	-0.2	3.5	x	3.8
CCOc1ccc(S(=O)(=O)NCCC(=O)N2CC=C(c3ccccc3)CC2)cc1	-5.0	-1.1	0.8	-0.6	0.5
CN1CCN(c2cc(-c3ccccc3)nc3cc(-c4ccc(F)cc4)nn23)CC1	54.3*	-3.0	-37.7	-20.9	0.1
CN(Cc1nc(-c2ccccc2)no1)C(=O)c1ccc2c(c1)OCO2	-13.7	3.7	-14.9	-12.8	-0.5
CCC(=O)c1ccccc1OCCN1CCN(Cc2ccccc2)CC1	110.0*	-7.3	-6.6	-26.4	-1.0
Cc1cc(NC(=O)COCc2cc(-c3ccc(F)cc3)on2)ccc1Br	x	x	x	-5.6	0.9
Cc1cccc(NS(=O)(=O)Cc2ccccc2)n1	-30.3	-1.0	-2.0	-5.8	-0.2
CCCCN1CCCC1CNC(=O)c1cc(C#N)c2ccccc2c1OC (stereo not drawn)	84.4*	x	x	-26.6	1.2
CCOc1ccc(N2C(=O)/C(=C/c3cc(OC)c(OC)c(OC)c3)N(CC(=O)OC)C2=S)cc1	-6.8	-3.9	-1.3	46.5*	1.6
Cc1ccccc1N(CC(N)=O)S(C)(=O)=O	-1.1	0.9	-13.5	3.8	0.5
CCCCS(=O)CC(CS(=O)CCCC)OC(=O)c1ccccc1 (stereo not drawn)	-0.3	-2.9	-9.4	-5.6	0.2
CC(C)=C1C2CCC1C1C(=O)N(NC(=O)COc3ccc(C(C)(C)C)cc3)C(=O)C21 (stereo not drawn)	32.1*	-2.4	-9.1	2.7	-0.4
COc1ccc(Nc2nc(C(=O)N3CCc4cc(OC)c(OC)cc4C3)cs2)cc1	21.9	10.1	4.1	-0.9	-2.2
CN(Cc1ccccc1)c1nc2c(S(=O)(=O)c3ccccc3)nnn2c2ccsc12	x	x	x	0.5	0.3
COCCCNC(=O)c1cc2c(=O)n3cccc(C)c3nc2n(C(C)C)c1=N	34.5*	-1.6	22.1	6.1	1.1
CC(C)C(NC(=O)CN(c1cccc(F)c1)S(C)(=O)=O)C(C)C	38.6*	-2.5	0.9	20.2	0.3
CCOC(=O)c1cc(C)[nH]c(=O)c1C#N	-17.1	-0.8	62.1*	7.2	0.1
COc1ccccc1N1CCN(CCC(=O)Nc2ccc(F)cc2)CC1	66.4*	-4.7	-27.7	-23.1	5.1
CCOC(=O)C1CCC(CN(Cc2ccc(Cl)cc2)S(=O)(=O)c2cc(Cl)cc(Cl)c2)CC1 (stereo not drawn)	x	x	x	-4.0	-0.1
S=C(NCCc1ccccc1)Nc1ccccc1N1CCOCC1	44.7*	-5.0	-7.0	0.6	0.6
CCc1cnc2c(c1SC(C(C)=O)C(=O)N(C)C)c(=O)n(C)c(=O)n2C (stereo not drawn)	x	x	x	7.4	1.5
COc1ccc(CNC(=O)NCc2ccc(OC)c(OC)c2)cc1OC	3.2	-4.5	0.6	-8.1	-0.4
CC1(C(=O)NCC2CC2)Cc2c(-c3ccc4c(c3)OCO4)ccnc2O1 (stereo not drawn)	x	-4.9	-6.6	x	x
Cc1ccc2cccc(NC(=O)COc3ccccc3[N+](=O)[O-])c2n1	x	x	x	7.2	6.4
COc1ccc(/C=N/Nc2nnc(C)n2N)cc1OC	-0.5	u	56.7*	9.5	0.5
O=C(CNC(=O)c1ccc(Cl)cc1)OCC(=O)c1ccc2c(c1)OCCO2	41.2*	-1.8	-10.5	13.7	-0.4
Cc1cccc(CN2CCN(c3nc4nonc4nc3NC3CC3)CC2)c1	-5.5	-4.7	-1.8	5.5	0.0
Cc1ccc2c(c1)N(C(=O)N1CCC(C(=O)NCCC3=CCCCC3)CC1)CC(C)O2 (stereo not drawn)	x	x	x	1.1	1.6
COc1ccc(Cl)c(NC(=O)NCCN2CCN(c3ccccc3)CC2)c1	-12.0	-0.9	-2.9	-34.7	16.9
FC(F)(F)c1cccc(OCCN2CCN(Cc3ccccc3)CC2)c1	82.0*	-1.7	-44.5	-20.4	0.5

Compound activity (PubChem)
